# FMDV antiviral: foot and mouth disease virus antiviral activity. FMDV antiviral cell-based qHTS. Potency, µM (series often up to 57.9 µM), without a hit: at the top dose activity change, negative = inhibition, most hits filed as inhibitors. 410,000 tested, 1.2% active; calls by dose curve; tested in HEK293T cells; note: read-out not given here; potency is the fitted concentration of half-maximal effect; nearly all actives have a fitted effect of over 45% in size
# Sm TGR inh: S. mansoni TGR enzyme inhibition | purified TGR, DTNB reduction, TNB absorbance 405 nm | Potency, µM (titrated, usually from 114 µM), for inactives: at the top dose activity change, negative = inhibition, usual class: inhibitors | 360,000 tested, 3% active; note: potency is the fitted concentration of half-maximal effect; nearly all actives have a fitted effect of over 60% in size
#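 Kinetic colorimetric format: TGR-catalysed, NADPH-driven DTNB reduction monitored via TNB absorbance. Enzyme dispensed at 20 nM; compound exposure 15 min at room temperature before reaction start.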
# FBPA Giardia inh: Giardia lamblia aldolase inhibition. purified Giardia FBPA. 290,000 tested, 0.71% active. A8B2U2. AID 2451. Potency, µM (top dose mostly 59.6 µM), inactives show at the highest dose activity, negative = inhibition, usual class: inhibitors; note: potency is the fitted concentration of half-maximal effect; nearly all actives have a fitted effect of over 55% in size
# Target sequence (A8B2U2 whole entry, looked up): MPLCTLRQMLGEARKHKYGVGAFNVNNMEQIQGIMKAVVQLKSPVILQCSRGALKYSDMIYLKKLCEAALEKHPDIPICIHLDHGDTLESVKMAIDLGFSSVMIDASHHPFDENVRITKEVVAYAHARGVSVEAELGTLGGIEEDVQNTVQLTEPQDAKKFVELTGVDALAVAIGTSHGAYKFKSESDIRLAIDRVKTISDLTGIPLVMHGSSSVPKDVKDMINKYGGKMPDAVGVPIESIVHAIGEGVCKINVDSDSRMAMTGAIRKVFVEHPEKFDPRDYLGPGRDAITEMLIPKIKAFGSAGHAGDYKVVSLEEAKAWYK
#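 40 nM FBPA preincubated 10 min at RT with compound (up to 57.5 uM final), then substrate plus GAPDH/TPI/NAD/arsenate coupling and diaphorase/resazurin added. Fluorescence read after 20 min at RT, 525/598 nm.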
# Tb PYK inh: T. brucei pyruvate kinase inhibition; Potency, µM (highest dose often 76.8 µM), without a hit: top-dose activity, negative = inhibition, most hits filed as inhibitors; TbPYK enzyme, Kinase-Glo Plus ATP luminescence, 45 min; AID 624173; 410,000 tested, 0.12% active; Q57TT1; note: potency is the fitted concentration of half-maximal effect; nearly all actives have a fitted effect of over 50% in size
#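 Luminescent Kinase-Glo Plus end-point after 45 min room-temperature reaction of T. brucei pyruvate kinase started with 130 uM ADP (final). Buffer TEA 50 mM pH 7.2 with KCl, MgCl2, BSA, Tween-20; titration-based qHTS with fitted concentration-effect curves.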
# HCMV inh: inhibitors of human cytomegalovirus; HFF cells, HCMV-luciferase reporter, 72 h; stronger effect = lower value; activity change, negative = inhibition, % at 57.5 µM; 410,000 tested, 4.5% active; AID 1259415; in the data active = activity change below about -60%; inconclusive = no clear call, values can overlap the other calls; inactive = above about -39%
#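 Human foreskin fibroblasts infected with luciferase-reporter HCMV at MOI 1 PFU/cell, compounds at two doses. Luciferase measured 72 h post infection; normalized to buffer-only basal and Salinomycin (10uM) controls.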
# RE007 growth inh: less growth of the S. pombe RE007 Vpr strain; S. pombe RE007 Vpr strain, BacTiter-Glo ATP luminescence, 24 h; Potency, µM (series often up to 92.2 µM), for the others: at the top dose activity change, negative = less growth, hits mostly inhibitors; 360,000 tested, 0.21% active; active = well fitted falling curve with a large enough effect; inconclusive = small, poorly fitted or top-dose-only effect; inactive = no such curve, though single readings can be large or run the other way; note: potency is the fitted concentration of half-maximal effect; nearly all actives have a fitted effect of over 50% in size
#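 Fission yeast RE007 carrying one integrated HIV-1 vpr copy, seeded at OD 0.01 in PMG+AL medium with 23 nL pinned compound. Grown 24 h at 30 degrees; viability read by BacTiter-Glo luminescence after 5 min.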
# * hit, by the source's call; ? = inconclusive; / = no result given; ! = not active in a repeat; [ ] = remark or other dose. Shown are actives, neighbours in structure and some others; about 7.7% of the full set was active somewhere. Unless noted, calls come from the whole dose curve; as a rule, active = well fitted curve in the direction sought with a large enough effect; inconclusive = small, poorly fitted or top-dose-only effect, or another doubt; inactive = no such curve, though single readings can be large; an effect the other way counts as inactive or inconclusive. % is set by controls: 0 for no effect and ±100 for the full control effect.
SMILES,FMDV antiviral,Sm TGR inh,FBPA Giardia inh,Tb PYK inh,HCMV inh,RE007 growth inh
COc1ccc(OC)c(S(=O)(=O)Nc2cc3c(cc2N2CCCC2)n(C)c(=O)c(=O)n3C)c1,1%,32µM*,?,?,4,-3%
NC[C@@H]1CC[C@@H](N)[C@@H](O[C@H]2[C@H](O)[C@@H](O[C@H]3O[C@H](CO)[C@@H](O)[C@H](N)[C@H]3O)[C@H](N)C[C@@H]2N)O1,2%,/,/,/,/,/
Cc1cccc(NC(=O)CN2C(=O)C(c3ccc(F)cc3)=NC23CCCCCC3)c1C,-32%,-14%,/,5%,11,/
CCc1nc(-c2ccc(C)c(S(=O)(=O)N3CCN(c4ccc(C(C)=O)cc4)CC3)c2)no1,-29%,1%,/,0%,-22,/
COc1cnc(-c2ccccn2)nc1Sc1ccccc1Cl,?,7%,-16%,2%,-98*,-29%
CC1(C(=O)Nc2cccc(Oc3ccccc3)c2)Cc2c(-c3ccc4c(c3)OCO4)ccnc2O1 (stereo not given),-7%,/,/,-6%,-67*,1%[18.4 µM]
CCOC(=O)C(=O)C1=C(N2CCOCC2)/C(=C\c2ccc(F)cc2)CC1,-7%,28µM*,-9%,1%,?,-12%
C=CCc1ccccc1OCC(O)CN1CCN(c2ccccc2OC)CC1 (stereo not given),?,0%,0%,2%,-64*!,-6%
CC(=O)Oc1ccc(N(C(C)=O)S(=O)(=O)c2cccs2)c2ccccc12,16µM*,?,-27%,-2%,-24,-12%
CCCNC(=S)Nc1ccc2nc(-c3ccccn3)c(-c3ccccn3)nc2c1,0%,13µM*,?,4%,-21,20%
CC(C)(c1ccccc1)c1ccc(OCCCN2CCNCC2)cc1,0%,/,?,9%,-88*,5%
CC(C)C[C@H](N)c1nnc(S(=O)(=O)Cc2ccc(F)cc2)o1,22µM*,1µM*,24%,4%,/,-28%
CC1CCCN(C2(O)C(=O)Nc3ccc([N+](=O)[O-])cc32)C1 (stereo not given),-4%,3%,6%,2%,-63*,2%
CCc1ccc2[nH]c(=O)c(C(c3nnnn3Cc3ccccc3)N3CCOCC3)cc2c1 (stereo not given),-15%,0%,-7%,-10%,23,-18%
O=S(=O)(c1ccccc1)c1nc(-c2ccco2)oc1N1CCOCC1,10%,11%,-1%,8%,-7,-1%
COc1ccc(C=CC(=O)c2ccc([N+](=O)[O-])cc2)cc1,24%,/,/,2%,-23,-10%
O=C(CC1SC(=O)N(c2ccccc2)C1=O)Nc1ccc(Cl)cc1 (stereo not given),-34%,4µM*,-9%,-6%,-7,0%
CCCc1cc(N2CCN(c3cccc(C)c3C)CC2)n2cnnc2n1,?,-8%,/,0%,?,/
CCN(CC)S(=O)(=O)c1ccc2c(c1)N(CC(=O)NCCCN1CCN(c3ccc(OC)cc3)CC1)C(=O)CO2,-11%,-2%,/,-4%,-11,/
COc1cc(Br)c(C2CC(=O)Nc3cc4c(cc32)OCCO4)cc1OC (stereo not given),16%,-4%,/,-7%,12,/
CCc1cccc(NC(=O)c2ccc(CNS(=O)(=O)c3ccc4c(c3)C(C)(C)C(=O)N4C)cc2)c1,22µM*,1%,/,-2%,?,/
CC(C)C(=O)NC(c1ccco1)c1ccc2cccnc2c1O (stereo not given),-18%,-12%,?,-10%,-102*,-25%
COc1ccc(Nc2nc3c(S(=O)(=O)c4ccccc4)nnn3c3ccsc23)cc1OC,7%,0%,/,4%,10,/
CCN(CC)c1ccc2c(c1)OC(N)=C(C#N)C2c1cccnc1 (stereo not given),?,-30%,-12%,8%,-85*,2%
COc1ccc(C(=O)Nc2nnc(SCC(=O)NCc3ccco3)s2)cc1OC,-12%,-3%,/,1%,24,-3%
SMILES,FMDV antiviral,Sm TGR inh,FBPA Giardia inh,Tb PYK inh,HCMV inh,RE007 growth inh
CCCC1=Nc2cc(C(=O)NCCc3ccc(OCC)cc3)ccc2Sc2ccccc21,?,6%,/,0%,?,/
NC(=O)c1nsc(C(=O)N(CCc2ccccc2)C(C(=O)NC2CCCC2)c2ccco2)c1N (stereo not given),/,-1%,9%,-6%,-60*,-17%
O=C1CC(N2CCN(c3ccccc3)CC2)C(=O)N1c1ccc(Cl)cc1 (stereo not given),-4%,?,-2%,3%,47,-5%
COc1cc(OC)c(OC)cc1CN1CCOc2ccc(CN3C[C@@H](C)O[C@@H](C)C3)cc2C1,-19%,/,/,/,/,/
COc1cccc(C2CC3C(=O)C=CC2N3Cc2ccccc2)c1 (stereo not given),?,-26%,-2%,-8%,-97*,-14%
CC1CCC2C(=O)OC(CN3C(=O)c4ccccc4C3=O)CN2C1c1ccc(Br)cc1 (stereo not given),/,/,0%[12.9 µM],/,/,/
Cc1cc(Nc2ccccc2C)c2cccc(C)c2n1,-12%,0%,/,-2%,-23,/
Cc1ccc(-c2cc(C(=O)Nc3cccc(S(=O)(=O)N(C)C)c3)c3ccccc3n2)o1,-20%,22µM*,-8%,?,-31,-11%
CCCc1nc2c(C)cc(Br)cn2c1Cc1ccccc1OC,/,/,/,/,16,/
Cc1cccc(-c2noc(-c3ccc(NCc4ccccc4)c([N+](=O)[O-])c3)n2)c1,5%,-4%,/,1%,11,/
Nc1nc2cc3c(cc2cc1C(=O)NCc1cccnc1)OCO3,/,/,/,/,8,/
CC(=O)O[C@H]1C[C@@H]2OC3C=C(C)CCC3(C)[C@@]1(C)[C@@]21CO1 (stereo not given in full),/,/,/,-6%,-98*,3.2µM*
CCOC(=O)c1c(C)c(-c2ccccc2)n(CC(=O)Nc2cccc(C)c2C)c1C,8%,9%,/,3%,12,/
COc1ccccc1N1CCN(c2nc(CNC(=O)c3ccc(C)c(C)c3)nc3ccccc23)CC1,2%,/,/,/,/,/
CCOC(=O)C1=C(C)OC(N)=C(C#N)C1c1ccoc1 (stereo not given),11%,32µM*,-16%,-7%,14,2%
CCC12C=C(/C=C/c3ccccc3)C(CC)(C1)C(c1ccccc1)CC2=O (stereo not given),/,/,0%[12.9 µM],/,/,/
CCOC(=O)C1=C(NC(=S)NC(=O)c2ccccc2)c2ccccc2CC1(C)CC (stereo not given),0%,-3%,-8%,2%,?,23%
Cc1ccccc1NC1=C/C(=N\S(=O)(=O)c2ccc(C(=O)O)cc2)c2ccccc2C1=O,?,?,0.79µM*,3%,29,?
Cc1nc(-c2coc3c(O)c(O)ccc3c2=O)cs1,26%,/,14µM*,/,/,/
O=C(N/C(=C/c1ccc(Cl)cc1)c1nc2ccccc2[nH]1)c1ccco1,29%,0%,6%,-4%,-22,1%
COc1cc(=O)n2c(c1C(=O)NC(C)c1ccco1)CCN(Cc1cc(C)ccc1C)CC2 (stereo not given),-15%,/,/,/,/,/
CN(CC(=O)NCc1ccccc1Cl)CC(=O)Nc1ccccc1Br,-26%,-1%,/,-2%,21,2%
CC(=O)Nc1c(C)nn(-c2ccccc2)c1N1CCC(C(=O)Nc2ccccc2F)CC1,0%,-7%,/,-3%,6,/

# Screens: PubChem, National Center for Advancing Translational Sciences (NCATS)
